# Rows were chosen to be rich in hits. Some 3.3% of all compounds tested hit in one or more screens of this group.
# INS-1E GSIS act: GLuc luminescence reporter in INS-1E cells, primary screen for activators of glucose-dependent secretion of insulin; activation, % at 16.6 µM; INS-1E GLuc reporter insulin secretion, 2-3 h; 370,000 tested, 0.61% active; AID 743287, 2014;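 active = lowest replicate activation of at least 40%, so every replicate reaches that level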;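 also: 0% = median of neutral control wells and 100% = median of IBMX positive control wells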
# Casp6 inh: human caspase-6 inhibitors, primary screen, biochemical, VEID-R110 fluorescence, single point, set 2. P55212. purified caspase-6, Z-VEID-R110 cleavage fluorescence. inhibition, % at 12.5 µM. 350,000 tested, 0.53% active. AID 686996, 2013;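 active = mean inhibition across replicates at least about 35%, with every replicate also reaching that limit, limit read from the data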;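 also: 0% = median of neutral control wells and 100% = no fluorescence left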
# ERAP1 inh: human ERAP1 aminopeptidase inhibitors, primary screen, biochemical, single point, plate reader; AID 652197, 2013; inhibition, % at 10.7 µM; recombinant ERAP1, Leu-AMC fluorescence, 60 min; Endoplasmic reticulum aminopeptidase 1 (Homo sapiens), Q9NZ08; 340,000 tested, 0.15% active;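 active = mean replicate inhibition of at least 30%, or all replicates individually reaching that 30% level; inactive = mean below 30% and not every replicate reaching it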;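 also: 0% = neutral control wells and 100% = L-leucinethiol positive control wells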
# Target sequence (Q9NZ08 whole entry, looked up): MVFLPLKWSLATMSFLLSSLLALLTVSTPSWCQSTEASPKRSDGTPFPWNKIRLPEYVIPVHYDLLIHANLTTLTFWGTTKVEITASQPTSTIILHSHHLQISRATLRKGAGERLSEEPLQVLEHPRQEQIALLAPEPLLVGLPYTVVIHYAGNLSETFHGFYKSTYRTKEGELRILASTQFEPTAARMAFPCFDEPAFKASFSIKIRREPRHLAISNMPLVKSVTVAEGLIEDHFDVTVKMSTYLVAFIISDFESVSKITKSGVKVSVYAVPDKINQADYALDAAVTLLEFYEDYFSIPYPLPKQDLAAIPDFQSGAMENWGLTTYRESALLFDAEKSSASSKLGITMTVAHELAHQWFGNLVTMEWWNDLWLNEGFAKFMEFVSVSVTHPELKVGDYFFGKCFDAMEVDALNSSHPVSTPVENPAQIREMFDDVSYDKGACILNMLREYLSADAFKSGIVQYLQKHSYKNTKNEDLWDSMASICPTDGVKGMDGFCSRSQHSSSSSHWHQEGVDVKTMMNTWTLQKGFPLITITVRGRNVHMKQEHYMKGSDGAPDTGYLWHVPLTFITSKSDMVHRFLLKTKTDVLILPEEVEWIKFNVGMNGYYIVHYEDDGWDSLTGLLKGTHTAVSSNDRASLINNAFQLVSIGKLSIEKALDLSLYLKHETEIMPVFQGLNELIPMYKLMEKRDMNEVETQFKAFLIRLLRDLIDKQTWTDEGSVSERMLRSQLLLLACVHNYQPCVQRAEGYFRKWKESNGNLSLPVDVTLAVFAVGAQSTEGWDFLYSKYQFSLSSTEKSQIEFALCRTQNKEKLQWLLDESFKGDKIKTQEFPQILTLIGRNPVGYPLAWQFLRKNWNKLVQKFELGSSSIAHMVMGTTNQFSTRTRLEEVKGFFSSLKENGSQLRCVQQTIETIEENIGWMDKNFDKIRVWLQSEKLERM
# FGF22 binding: binders of human FGF22 protein, primary screen, FGF22 synaptogenesis inhibitor project, biophysical, thermal shift, single point. Fibroblast growth factor 22 (Homo sapiens), Q9HCT0. recombinant FGF22 thermal shift, SYPRO orange fluorescence; percent of sucrose octasulfate shift, DMSO zero. activity (Tm shift, normalised), % at 9.99 µM. 340,000 tested, 1.5% active;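 active = mean Tm shift, scaled 0 neutral to 100 positive control, at about 1.3% or above, every replicate too, limit read from the data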
# SIRT5 block: SIRT5 desuccinylase inhibitors, primary screen, biochemical, fluorescence imaging, single point, set 5; inhibition, % at 15 µM; Purified SirT5, succinyl-peptide AMC, trypsin-coupled fluorescence; 330,000 tested, 1.1% active; in the data active = inhibition above about 15%
# The depositor's hits bear a star; · = no result given; ! = a repeat was not active.
SMILES,INS-1E GSIS act,Casp6 inh,ERAP1 inh,FGF22 binding,SIRT5 block
OCCCNc1nc(-c2ccc(Cl)cc2)nc2ccccc12,57.7*,2.6,0.7,0.1,-2.9
CC1Sc2ccc(S(=O)(=O)NCCc3ccc(S(N)(=O)=O)cc3)cc2NC1=O (configuration not stated),4.2,1.2,3.7,0.2,-2.6
COC(=O)c1c(C)nc(C)c(C(=O)OC)c1-c1ccc(OC)cc1,-0.3,-5.7,·,0.0,-3.8
COc1ccccc1S(=O)(=O)N[C@H]1CC[C@H](CCn2cc(C3CCCC3)nn2)O[C@@H]1CO,-6.1,-4.2,-0.7,0.4,1.2
COc1ccc2c3c([nH]c2c1)[C@H](CO)NCC31CCN(C(=O)Cc2ccncc2)CC1,9.8,·,·,·,·
CCN(CC)c1nc(N)c([N+](=O)[O-])c(NCCO)n1,84.6*,-6.4,4.7,-0.1,0.6
COc1ccc2c3c([nH]c2c1)[C@@H](CO)N(C(=O)Nc1ccc(F)cc1)CC31CCN(CC2CC2)CC1,-3.4,3.0,1.8,-0.1,4.0
COc1cc(C2NCCc3c2[nH]c2ccccc32)ccc1OC(C)C (configuration not stated),-22.5,-3.7,0.9,43.9*,-0.7
CCOC(=O)c1sc(=NC(=O)c2ccc(OC(C)C)cc2)n(C)c1C,2.6,4.5,-1.7,0.0,-2.9
Cc1ccc(S(=O)(=O)N2C[C@@H]3CCCC[C@@H]3[C@@H](C)[C@H]2c2cn(Cc3ccccc3)c3ncccc23)cc1,5.4,-2.3,0.4,-0.2,22.1*
CCOc1ccccc1NC(=O)C(NCC1(N2CCCCC2)CCCCC1)c1ccccc1 (configuration not stated),0.6,0.6,1.7,43.6*,-7.7
CN(C)C(=O)c1cccc(-c2ccc(C3[C@@H]4CN(C(=O)c5ccccn5)C[C@H]3N4)cc2)c1 (some centres not stated),12.8,1.6,1.1,·,21.8*!
CC(=O)N1CCN(C(=S)NCc2ccccc2)CC1,57.8*,·,·,·,·
Cc1cccc(C)c1NS(=O)(=O)c1ccc(OCCNS(C)(=O)=O)cc1,-5.7,1.4,-2.0,43.4*,-0.7
O=C(COc1ncnc2sccc12)Nc1ccc(F)cc1F,-7.4,-1.5,1.3,43.9*,-5.6
CN(C)CCN1CCN(C2CN(Cc3cn(Cc4ccccc4C(F)(F)F)nn3)S(=O)(=O)C2)CC1 (configuration not stated),-9.1,-55.1,-2.4,15.0*,20.6*
CC(C)NC(=O)NCC[C@H]1CC[C@H](NS(=O)(=O)c2ccccc2)[C@H](CO)O1,6.5,-0.6,-2.2,·,-0.3
COc1ccc2c3c(n(C)c2c1)[C@@H](CO)N(C(=O)c1cnccn1)CC31CCN(C(=O)c2cnccn2)CC1,16.5,·,·,0.2,-1.8
COc1cccc(NC(=O)N2CC(=O)N3[C@@H](CO)[C@H](c4ccc(C#CCC5CCCC5)cc4)[C@@H]3C2)c1,-3.2,2.1,-0.8,0.0,20.4*
CC(C)NC(=O)N1C[C@@H]2[C@H](c3ccccc31)[C@H](CO)N2C(=O)c1ccccc1F,4.5,-0.6,1.7,0.2,1.0
COc1ccc(CC2(CO)CCN(Cc3ccc4nsnc4c3)CC2)cc1,-10.5,1.7,-1.6,43.5*,1.7
C[C@@H]1CN([C@@H](C)CO)C(=O)c2cc(NC(=O)CCCCCC(=O)Nc3ccccc3N)ccc2O[C@@H]1CN(C)C,-4.0,-1.9,-2.3,0.1,·
COc1cccc(-c2csc3ncnc(Sc4nnnn4C)c23)c1,52.9*,1.0,3.5,0.0,-4.5
COc1cccc(-c2ccc3n(c2=O)C[C@H]2[C@H](CO)[C@@H](C(=O)N4CCOCC4)N[C@@H]32)c1,-7.9,-1.9,2.0,-0.4,-15.0
O=[N+]([O-])c1ccc(Oc2ccc(/C=N/O)cc2)nc1,-33.2,1.3,3.6,42.9*,0.6
SMILES,INS-1E GSIS act,Casp6 inh,ERAP1 inh,FGF22 binding,SIRT5 block
O=C(Cc1ccccc1)N1CCN(C(=O)c2ccc([N+](=O)[O-])cc2)CC1,-4.7,4.2,-3.4,45.2*,-0.5
c1ccc(COc2ncnc3c2ncn3CCCN2CCN(c3ccccn3)CC2)cc1,-3.3,-2.5,6.0,-0.1,-2.5
CC(=O)OCC(=O)[C@@]12OC(C)(C)O[C@@H]1CC1C3C[C@H](F)C4=CC(=O)C=CC4(C)[C@@]3(F)C(O)CC12C (some centres not stated),-10.9,1.3,-4.4,0.0,-3.4
c1ccc(COc2ncnc3c2ncn3CCCNCc2ccccn2)cc1,-8.1,0.0,·,0.4,-0.7
CC(NC(=O)c1ccccc1)C(=O)N/N=C/c1ccc(O)cc1 (configuration not stated),-4.9,-0.1,-3.4,0.1,2.2
CC(C)NC(=O)Nc1cccc2c1O[C@H](CN(C)Cc1ccc(C(=O)Nc3ccccc3N)cc1)[C@H](C)CN([C@@H](C)CO)C2=O,9.2,0.9,1.6,0.0,-10.0
COc1ccc(NC(=O)C2Cc3cccc(OC)c3O/C2=N\O)cc1 (configuration not stated),1.5,4.4,0.8,-0.1,-5.0
C[C@@H]1CN([C@@H](C)CO)C(=O)c2cc(NS(C)(=O)=O)ccc2O[C@@H](C)CCCCO[C@H]1CN(C)Cc1ccc(C(=O)O)cc1,24.6,0.2,0.3,-0.1,-5.5
COc1ccc(CN(C)C[C@@H]2OCCCC[C@H](C)Oc3ccc(NS(=O)(=O)c4c(C)noc4C)cc3C(=O)N([C@H](C)CO)C[C@H]2C)cc1,-13.5,-2.2,2.5,0.1,-0.5
CCC1(CC)Cc2ccccc2C(=O)N1,1.1,-3.3,0.6,-0.1,-0.4
Cc1cc(C)c2c(CN3CCCC3)cc(=O)oc2c1,·,0.5,-0.3,-0.2,-1.0
COc1ccccc1C(=O)Nc1ccc(-c2nnn(CC(=O)N3CCOCC3)n2)cc1,0.7,-3.6,-1.3,43.8*,-4.8
Cn1cnc(C(=O)N2CCN(C(=O)OC(C)(C)C)CC2)c1C(=O)N1CCN(C(=O)OC(C)(C)C)CC1,18.9,-4.2,105.8*,-0.1,·
C[C@H]1CN([C@@H](C)CO)S(=O)(=O)c2ccc(C#CC(C)(C)O)cc2O[C@@H]1CN(C)Cc1ccc(F)cc1,-10.9,2.1,4.2,0.1,15.7*
CCc1c(C)sc(NC(=O)c2cc(-c3ccc(OC)c(OC)c3)on2)c1C#N,80.4*,·,·,·,·
CCCCc1c(-c2ccccc2F)ncn1CCc1ccccc1OC,63.6*,2.0,0.4,-0.2,27.9*
O=C(CNC(=O)c1ccc(Cl)cc1)OCCN1C(=O)c2ccccc2C1=O,7.1,-4.0,0.4,0.1,-5.1
Cc1cccc(-c2ccc([C@H]3[C@@H](CO)N4CCCCN(CCC(F)(F)F)C[C@H]34)cc2)c1,10.9,-8.9,0.0,-0.2,-1.4
COC(=O)[C@@H]1[C@@H](CO)[C@@H]2Cn3c(ccc(-c4ccccc4F)c3=O)[C@@H]2N1C(=O)c1cnccn1,4.6,0.0,0.8,-0.1,2.8
Cc1cc(/C=N/NC(=O)C(O)(c2ccccc2)c2ccccc2)c(C)n1-c1cccc(C(=O)O)c1,-16.8,43.5*,-1.5,0.2,10.6
O=C(C1CCC1)N1CC(=O)N2[C@H](CO)[C@H](c3ccc(C#Cc4cccc(F)c4)cc3)[C@H]2C1,11.7,·,·,·,5.1
C[C@H](CO)N1C[C@H](C)[C@H](CN(C)Cc2ccc(C(=O)O)cc2)Oc2ccc(NC(=O)Nc3cccc4ccccc34)cc2CC1=O,6.0,7.2,50.6*,-0.2,-0.6

# Compound activity (PubChem)
